Results reported in PubChem BioAssay (NCI).
Compounds without any hit were thinned out: in the full panel of roughly 83,000, 20% have a hit.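 48-hour exposure, single concentration, 96-well plates; percent growth endpoint where 0 means no net growth. Active: below 10.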 Active and inactive are the calls of the source.

How the values were obtained:
Assay in all cases: NCI-60 one-dose screen, 48 h (100 = growth as untreated, 0 = no growth, -100 = all killed)
HCT-15 colon = settings: 10 µM unless noted
HT29 colon = settings: 10 µM unless noted
SNB-75 CNS = settings: 10 µM unless noted
SNB-19 CNS = settings: 10 µM unless noted
U251 CNS = settings: 10 µM unless noted
PC-3 prostate = settings: 10 µM unless noted
SK-MEL-5 melanoma = settings: 10 µM unless noted
UACC-62 melanoma = settings: 10 µM unless noted
LOX IMVI melanoma = settings: 10 µM unless noted
SK-MEL-28 melanoma = settings: 10 µM unless noted
SK-MEL-2 melanoma = settings: 10 µM
EKVX NSCLC = settings: 10 µM unless noted
UO-31 renal = settings: 10 µM unless noted
TK-10 renal = settings: 10 µM unless noted
ACHN renal = settings: 10 µM unless noted
A498 renal = settings: 10 µM unless noted
CCRF-CEM leukemia = settings: 10 µM unless noted
MOLT-4 leukemia = settings: 10 µM unless noted
SN12C renal = settings: 10 µM unless noted
CAKI-1 renal = settings: 10 µM unless noted

Measured: growth

C[N+](C)(CCOC(c1ccccc1)c1ccccc1)CC(=O)OCc1ccccc1
inactive: HCT-15 colon 99.3% | HT29 colon 101% | SNB-75 CNS 76% | SNB-19 CNS 106% | U251 CNS 106% | PC-3 prostate 98.3% | SK-MEL-5 melanoma 98.1% | UACC-62 melanoma 104% | LOX IMVI melanoma 101% | SK-MEL-28 melanoma 106% | SK-MEL-2 melanoma 105% | EKVX NSCLC 101% | UO-31 renal 86.9% | TK-10 renal 96% | ACHN renal 111% | A498 renal 114% | CCRF-CEM leukemia 122% | MOLT-4 leukemia 116%

O=C(N/N=C/c1ccc(Cl)cc1)c1cc(-c2cc3ccccc3o2)nn1-c1ccccc1
inactive: HCT-15 colon 93% | HT29 colon 107% | SNB-75 CNS 86.5% | SNB-19 CNS 94.5% | U251 CNS 96% | PC-3 prostate 89.6% | SK-MEL-5 melanoma 56.3% | UACC-62 melanoma 83.7% | LOX IMVI melanoma 84.7% | SK-MEL-28 melanoma 99.7% | SK-MEL-2 melanoma 91.2% | EKVX NSCLC 89.6% | SN12C renal 94.9% | TK-10 renal 94.8% | ACHN renal 93.5% | CAKI-1 renal 100% | CCRF-CEM leukemia 95.6% | MOLT-4 leukemia 78%

ClCc1ccc(-c2ccc(Cn3cnc4c(Cl)nc(Cl)nc43)cc2)cc1
active: HCT-15 colon -44.3% | HT29 colon 0.0492% | SNB-75 CNS -26.9% | SNB-19 CNS 0.603% | U251 CNS -79.2% | PC-3 prostate -95.6% | SK-MEL-5 melanoma -67.7% | UACC-62 melanoma -13.6% | LOX IMVI melanoma -70.8% | SK-MEL-28 melanoma -29.4% | EKVX NSCLC -57.9% | TK-10 renal -67.8% | CAKI-1 renal -98.8% | CCRF-CEM leukemia -31.1% | MOLT-4 leukemia 4.29%
inactive: SK-MEL-2 melanoma 46.1% | SN12C renal 26.1%

CCCCCCCC(=O)SCC/C=C/[C@@H]1CC(=O)NCc2cccc(n2)C2=N[C@@](C)(CS2)C(=O)N[C@@H](C(C)C)C(=O)N1
active: HT29 colon -6.83% | UACC-62 melanoma 0.721% | LOX IMVI melanoma -1.52%
inactive: HCT-15 colon 75.3% | SNB-75 CNS 24.5% | SNB-19 CNS 38.6% | U251 CNS 13.7% | PC-3 prostate 26.9% | SK-MEL-5 melanoma 22.2% | SK-MEL-28 melanoma 37.1% | SK-MEL-2 melanoma 18.1% | EKVX NSCLC 51.3% | UO-31 renal 50.8% | TK-10 renal 12% | ACHN renal 59.6% | CAKI-1 renal 82.3% | CCRF-CEM leukemia 44.9% | MOLT-4 leukemia 17.5%

COc1ccc2nc3cc(Cl)ccc3c(Nc3ccc(N(C)C)cc3)c2c1
inactive: HCT-15 colon 91.1% | HT29 colon 72.1% | SNB-75 CNS 111% | SNB-19 CNS 101% | U251 CNS 93.5% | PC-3 prostate 85.4% | SK-MEL-5 melanoma 100% | UACC-62 melanoma 98.1% | LOX IMVI melanoma 88.8% | SK-MEL-28 melanoma 112% | SK-MEL-2 melanoma 96.8% | EKVX NSCLC 92.9% | SN12C renal 91.1% | UO-31 renal 84% | TK-10 renal 128% | A498 renal 94.6%
active: MOLT-4 leukemia 0.475%

C=CCCCC(=O)CCC(=O)OCC1O[C@@H](O[C@@H]2C(O)[C@@H](OC(C)=O)C(C)O[C@H]2O[C@H](CC=C)CCCCC)C(O)[C@@H](OC(=O)/C(C)=C/C)[C@@H]1OC(=O)/C=C/c1ccccc1 (stereo partly specified)
inactive: HCT-15 colon 20.6% | SNB-75 CNS 30.1% | SNB-19 CNS 45.7% | U251 CNS 11% | PC-3 prostate 31.3% | UACC-62 melanoma 20.1% | SK-MEL-28 melanoma 33% | EKVX NSCLC 30.5% | UO-31 renal 24.5% | TK-10 renal 27% | ACHN renal 23.4% | A498 renal 52.5% | CCRF-CEM leukemia 29.2% | MOLT-4 leukemia 26.7%
active: HT29 colon 0.411% | SK-MEL-5 melanoma -71.5% | LOX IMVI melanoma -52.9% | SK-MEL-2 melanoma 4.44%

O=C1CSC(c2c(F)cccc2Cl)N1NC(=O)C(O)(c1ccccc1)c1ccccc1 (stereo unspecified)
inactive: HCT-15 colon 102% | HT29 colon 95.9% | SNB-75 CNS 82.9% | SNB-19 CNS 98.4% | U251 CNS 95.7% | PC-3 prostate 95.5% | SK-MEL-5 melanoma 89.5% | UACC-62 melanoma 82.8% | LOX IMVI melanoma 94.2% | SK-MEL-28 melanoma 107% | SK-MEL-2 melanoma 103% | EKVX NSCLC 95.2% | SN12C renal 93.8% | TK-10 renal 113% | ACHN renal 99.9% | CAKI-1 renal 93.3% | A498 renal 102% | CCRF-CEM leukemia 97% | MOLT-4 leukemia 74%

COc1ccc(C2OC(c3cc(-c4cc5ccccc5o4)nn3-c3ccccc3)=NN2C(C)=O)cc1 (stereo unspecified)
active: SK-MEL-5 melanoma 8.69%
inactive: HCT-15 colon 97.2% | HT29 colon 93.3% | SNB-75 CNS 87.5% | SNB-19 CNS 91.3% | U251 CNS 96.2% | PC-3 prostate 88.9% | UACC-62 melanoma 86.9% | LOX IMVI melanoma 85.5% | SK-MEL-28 melanoma 109% | SK-MEL-2 melanoma 94.5% | EKVX NSCLC 94.5% | SN12C renal 93.2% | TK-10 renal 111% | ACHN renal 99.3% | CAKI-1 renal 100% | CCRF-CEM leukemia 95.5% | MOLT-4 leukemia 83%

Cc1ccc(NC(=O)NC(=O)CSc2nc3ccccc3nc2C)cc1
inactive: HCT-15 colon 89% | HT29 colon 67.5% | SNB-75 CNS 70.8% | SNB-19 CNS 80.8% | U251 CNS 84.2% | PC-3 prostate 67% | SK-MEL-5 melanoma 38.7% | UACC-62 melanoma 52.5% | LOX IMVI melanoma 58.8% | SK-MEL-28 melanoma 75.2% | SK-MEL-2 melanoma 68.3% | EKVX NSCLC 59.6% | UO-31 renal 64.5% | TK-10 renal 82.3% | ACHN renal 75.6% | A498 renal 69.2% | CCRF-CEM leukemia 58.9% | MOLT-4 leukemia 74.3%
